Source: PubChem BioAssay (Tox21)
Results filed as inconclusive are left out. Where a call stands in place of a potency, no number is given. Active and inactive are the calls of the source. Unless noted, calls follow the shape of the dose curve; as a rule, active = well fitted curve in the direction sought with a large enough effect in the repeat runs; inconclusive = weak or mixed curves; inactive = no such curve, though single readings can be large; an effect the other way counts as inactive or inconclusive. Positions of bridges follow the written chain, without caps; N, C: chain ends. Non-standard residues stand in square brackets, D forms with d. Residues, ends and D or L forms follow the SMILES beside them. hArg = N=C(N)NCCCC[C@H](N)C(=O)O; Mpa = O=C(O)CCS

Experiments:
[1] = qHTS assay to identify small molecule HDAC inhibitors - cell viability counter screen (AID 1259365); also: series mostly up to about 92 µM; nearly all actives have a fitted effect of over 50% in size
Procedure, shortened: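 Wild-type HCT-116 cells, 1,500/well, cultured overnight, then compound-treated 2 h at 37 C. Viability measured as ATP luminescence with CellTiter-Glo after 30 min at room temperature.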

[2] = qHTS assay to identify small molecule agonists of the sonic hedgehog signaling (Shh) pathway - cell viability counter screen (AID 1259366); also: nearly all actives have a fitted effect of over 50% in size
Procedure, shortened: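 NIH/3T3-derived Gli1-Luc reporter cells, 2,000 per well, received compound after 4 h and were treated about 23 h at 37C. Viability measured in the same wells by CellTiter-Fluor fluorescence after 1 h.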

[3] = qHTS assay to identify small molecule antagonists of the sonic hedgehog signaling (Shh) pathway - cell viability counter screen (AID 1259367); also: nearly all actives have a fitted effect of over 55% in size
Procedure, shortened: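 Fluorescence read-out (CellTiter-Fluor, 1 hr at 37C) taken after 23 hr compound treatment of 3T3 Gli1-Luc cells stimulated with conditioned medium. Cells were seeded at 2,000 per well and pre-incubated 4 hr.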

[4] = qHTS assay to identify small molecule agonists of the sonic hedgehog signaling (Shh) pathway (AID 1259368; calls by dose curve;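 also: NIH/3T3-derived 3T3Gli1-Luc cells carrying a stable Gli1-driven firefly luciferase reporter; series mostly up to about 92 µM; nearly all actives have a fitted effect of over 15% in size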)
Procedure, shortened: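 Quantitative high-throughput format using a Gli1-driven firefly luciferase reporter line derived from NIH/3T3 cells. After a 24 hr compound treatment at 37 C and 5% CO2, luminescence reported Gli1 response element activity.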

[5] = biological target: Estrogen receptor beta (Homo sapiens) (UniProt Q92731); assay: qHTS assay to identify small molecule agonists of the estrogen receptor beta (ER-beta) signaling pathway (AID 1259377; active = well fitted activation curve with a large enough effect in the signal ratio in the repeat runs, not every such curve was filed as active; the % refers to the signal ratio)
Procedure, shortened: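 ER-beta-UAS-bla HEK293T cells in medium with 2% charcoal-stripped FBS were exposed to compounds for 16 h at 37C. Beta-lactamase reporter activity was read as fluorescence after 2 h with LiveBLAzer B/G FRET substrate at room temperature.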

[6] = biological target: Estrogen receptor beta (Homo sapiens) (UniProt Q92731); assay: qHTS assay to identify small molecule antagonists of the estrogen receptor beta (ER-beta) signaling pathway (AID 1259378; active = well fitted inhibition curve with a large enough effect in the signal ratio in the repeat runs, not every such curve was filed as active; the % refers to the signal ratio)
Procedure, shortened: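 ER-beta-UAS-bla HEK293T cells in 2% charcoal-stripped FBS medium treated with compound plus 1nM final 17-beta-estradiol for 16 hr at 37C. Beta-lactamase reporter read by FRET substrate fluorescence after 2 hours at room temperature.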

[7] = qHTS assay to identify small molecule agonists of the androgen receptor (AR) signaling pathway in the presence of an antagonist - cell viability counter screen (AID 1259379);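 also: MDA-kb2 human breast cancer cells carrying an MMTV luciferase reporter; series mostly up to about 92 µM; nearly all actives have a fitted effect of over 25% in size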
Procedure, shortened: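 Nilutamide-containing (3.0uM final) MDA-kb2 cultures, 3,000 cells/well, were treated with compounds across 15 concentrations. After 16 hr at 37C with no CO2, cell viability was determined by CellTiter-Fluor fluorescence in the luciferase assay wells.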

[8] = qHTS assay to identify small molecule agonists of the estrogen receptor beta (ER-beta) signaling pathway - cell viability counter screen (AID 1259380); also: nearly all actives have a fitted effect of over 30% in size
Procedure, shortened: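 Steps: plate ER-beta-UAS-bla HEK293T cells, rest 6 hr; add compounds in DMSO; incubate 16 hr at 37C, 5% CO2; add FRET substrate 2 hr; add CellTiter-Glo, wait 30 min at room temperature; read luminescence.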

[9] = qHTS assay to identify small molecule agonists or antagonists of the thyroid stimulating hormone receptor (TSHR) signaling pathway - wild type cell line counter screen (AID 1259384; calls by dose curve)
Procedure, shortened: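 Wild-type Hek293 cells, 800/well, 18 h at 37C, then compound with Ro20-1724 for 30 min RT. cAMP by HTRF (cAMP-d2/anti-cAMP cryptate), 1 h RT, fluorescence read. 15 concentrations, triplicates.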

[10] = biological target: Thyrotropin receptor (Homo sapiens) (UniProt P16473); assay: qHTS assay to identify small molecule antagonists of the thyroid stimulating hormone receptor (TSHR) signaling pathway (AID 1259385; calls by dose curve; also: nearly all actives have a fitted effect of over 20% in size)
Procedure, shortened: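 TSHR-HEK293 cells (800/well) plated 18 h, then compounds with Ro20-1724 and TSH at 1.5 ng/mL final, 30 min at room temperature. cAMP quantified by HTRF (cAMP-d2/anti-cAMP-cryptate, 1 h); 15 concentrations in triplicate.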

[11] = qHTS assay to identify small molecule antagonists of the progesterone receptor (PR) signaling pathway - cell viability counter screen (AID 1346798); also: series mostly up to about 92 µM; nearly all actives have a fitted effect of over 50% in size
Procedure, shortened: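 PR-UAS-bla HEK293T cells, 3,000/well in 2% charcoal-stripped FBS medium, dosed with compounds plus R5020 agonist and incubated 16 h at 37C. Viability then measured in the same wells by CellTiter-Glo luminescence after 30 min at RT.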

[12] = qHTS assay to identify small molecule agonists of the progesterone receptor (PR) signaling pathway - cell viability counter screen (AID 1346799; calls by dose curve; also: nearly all actives have a fitted effect of over 45% in size)
Procedure, shortened: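 Counter screen in the PR-UAS-bla HEK293T wells (2% charcoal-stripped FBS, 16 h compound exposure at 37 C) after the bla read. CellTiter-Glo added, 30 min at room temperature, luminescence read as cell viability.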

[13] = qHTS assay to identify small molecule antagonists of the TGF-beta/Smad signaling pathway - cell viability counter screen (AID 1346824); also: nearly all actives have a fitted effect of over 50% in size
Procedure, shortened: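 SBE-bla HEK 293T cells, incubated overnight, then compound plus 0.25 ng/mL TGF-beta1 (stock added) for 5 hr at 37 C. Viability was read in the same wells by CellTiter-Glo luminescence after 30 min at room temperature.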

[14] = qHTS assay to identify small molecule antagonists of the estrogen receptor beta (ER-beta) signaling pathway - cell viability counter screen (AID 1259382); also: series mostly up to about 92 µM; nearly all actives have a fitted effect of over 55% in size
Procedure, shortened: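 Viability is scored by CellTiter-Glo luminescence (30 min, room temperature) in ER-beta-UAS-bla HEK293T wells already read for reporter fluorescence. Compound exposure lasts 16 hr at 37C alongside 1nM 17-beta-estradiol in charcoal-stripped serum medium.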

[15] = biological target: Estrogen receptor (Homo sapiens) (UniProt P03372); assay: qHTS assay to identify small molecule agonists of the estrogen receptor alpha (ER-alpha) signaling pathway in the presence of an antagonist (AID 1259383; calls by dose curve; also: top concentration of the series differs between compounds; nearly all actives have a fitted effect of over 15% in size)
Procedure, shortened: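 Readout was ERE-driven luciferase luminescence in VM7Luc4E2 cells, which express full-length ER-alpha endogenously. Compounds were tested at 15 concentrations for 22hr alongside 10.0nM ICI-182,780 (final concentration).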

[16] = qHTS assay to identify small molecule agonists of the estrogen receptor alpha (ER-alpha) signaling pathway in the presence of an antagonist - cell viability counter screen (AID 1259386);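 also: series mostly up to about 92 µM; cells exposed to compounds for 22 h at 37 °C before the viability read; nearly all actives have a fitted effect of over 30% in size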
Procedure, shortened: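 In this counter screen, compound effects on VM7Luc4E2 viability were tested in the presence of the antagonist ICI-182,780 at 10.0nM final. Compounds were dosed at 15 concentrations, exposure lasted 22hr, and the CellTiter-Fluor signal was read.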

[17] = biological target: Progesterone receptor (Homo sapiens) (UniProt P06401); assay: qHTS assay to identify small molecule agonists of the progesterone receptor (PR) signaling pathway (AID 1346784; calls by dose curve; also: nearly all actives have a fitted effect of over 30% in size)
Procedure, shortened: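 PR-UAS-bla HEK 293T cells (beta-lactamase reporter under UAS) in 2% charcoal-stripped FBS, dosed with 23 nL compound after 6 hr, incubated 16hr at 37C. LiveBLAzer B/G FRET substrate added, fluorescence read after 2 hours.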

[18] = biological target: Progesterone receptor (Homo sapiens) (UniProt P06401); assay: qHTS assay to identify small molecule antagonists of the progesterone receptor (PR) signaling pathway (AID 1346795; active = well fitted inhibition curve with a large enough effect in the signal ratio in the repeat runs, not every such curve was filed as active; the % refers to the signal ratio; also: potency is read from the fitted curve at half-maximal effect)
Procedure, shortened: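 PR-UAS-bla HEK293T cells with beta-lactamase reporter under UAS control, in 2% charcoal-stripped FBS, treated with compounds plus 1 nM promegestone (R5020, final) for 16 hr at 37C. Read-out: FRET beta-lactamase substrate fluorescence after 2 hr at room temperature.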

[19] = biological target: Androgen receptor (Homo sapiens) (UniProt P10275); assay: qHTS assay to identify small molecule agonists of the androgen receptor (AR) signaling pathway in the presence of an antagonist (AID 1259381; calls by dose curve; also: nearly all actives have a fitted effect of over 15% in size)
Procedure, shortened: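 Reporter-gene luminescence from MDA-kb2 cells exposed 16hr at 37C (0% CO2) to 15-point compound titrations with 3.0uM final nilutamide as AR antagonist.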

[20] = qHTS assay to identify small molecule antagonists of the sonic hedgehog signaling (Shh) pathway (AID 1259369; calls by dose curve; also: nearly all actives have a fitted effect of over 45% in size)
Procedure, shortened: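 Stable Gli1-Luc reporter NIH/3T3 clone; quantitative HTS in stimulated mode with conditioned medium. Luminescence measured after 24hr compound treatment at 37 C.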

Estrogen receptor (Homo sapiens), sequence (P03372 whole entry, looked up): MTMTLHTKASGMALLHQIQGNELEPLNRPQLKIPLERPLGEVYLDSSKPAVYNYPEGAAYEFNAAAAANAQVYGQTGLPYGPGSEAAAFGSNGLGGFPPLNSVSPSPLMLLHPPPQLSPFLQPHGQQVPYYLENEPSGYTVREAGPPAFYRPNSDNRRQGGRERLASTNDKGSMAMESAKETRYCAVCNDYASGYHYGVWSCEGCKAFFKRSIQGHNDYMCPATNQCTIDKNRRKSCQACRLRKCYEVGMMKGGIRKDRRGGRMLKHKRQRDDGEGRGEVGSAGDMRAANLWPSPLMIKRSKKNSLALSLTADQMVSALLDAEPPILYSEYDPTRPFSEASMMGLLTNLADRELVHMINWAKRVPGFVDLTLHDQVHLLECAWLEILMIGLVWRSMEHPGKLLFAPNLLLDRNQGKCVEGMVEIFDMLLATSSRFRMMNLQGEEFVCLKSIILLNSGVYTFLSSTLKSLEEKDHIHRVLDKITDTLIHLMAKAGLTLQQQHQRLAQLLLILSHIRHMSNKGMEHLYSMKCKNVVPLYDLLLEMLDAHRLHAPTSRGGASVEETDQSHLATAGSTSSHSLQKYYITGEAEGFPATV
Progesterone receptor (Homo sapiens), sequence (P06401 whole entry, looked up): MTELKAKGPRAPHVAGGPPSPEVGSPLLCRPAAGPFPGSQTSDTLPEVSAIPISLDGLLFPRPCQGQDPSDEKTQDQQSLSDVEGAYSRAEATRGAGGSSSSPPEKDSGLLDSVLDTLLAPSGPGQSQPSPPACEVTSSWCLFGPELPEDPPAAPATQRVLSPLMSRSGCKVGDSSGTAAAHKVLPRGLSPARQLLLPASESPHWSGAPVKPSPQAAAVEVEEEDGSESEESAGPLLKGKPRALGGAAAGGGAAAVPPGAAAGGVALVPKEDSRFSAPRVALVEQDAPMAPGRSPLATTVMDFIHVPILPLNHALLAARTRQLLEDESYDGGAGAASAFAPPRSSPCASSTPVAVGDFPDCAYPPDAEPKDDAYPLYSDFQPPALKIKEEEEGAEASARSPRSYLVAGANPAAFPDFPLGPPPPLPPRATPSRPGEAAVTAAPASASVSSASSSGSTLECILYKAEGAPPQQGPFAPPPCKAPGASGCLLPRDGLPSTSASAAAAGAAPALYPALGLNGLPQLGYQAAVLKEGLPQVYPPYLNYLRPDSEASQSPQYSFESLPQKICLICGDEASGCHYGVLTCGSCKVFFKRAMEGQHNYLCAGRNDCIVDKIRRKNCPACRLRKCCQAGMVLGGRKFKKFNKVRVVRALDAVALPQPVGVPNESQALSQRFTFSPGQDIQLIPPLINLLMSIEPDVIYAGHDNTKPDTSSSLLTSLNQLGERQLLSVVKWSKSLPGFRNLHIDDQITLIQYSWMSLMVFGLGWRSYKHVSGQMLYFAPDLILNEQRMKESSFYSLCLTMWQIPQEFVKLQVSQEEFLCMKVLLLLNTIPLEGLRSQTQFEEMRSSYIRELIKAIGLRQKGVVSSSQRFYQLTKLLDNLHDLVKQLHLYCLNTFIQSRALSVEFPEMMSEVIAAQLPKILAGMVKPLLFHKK
Thyrotropin receptor (Homo sapiens), sequence (P16473 whole entry, looked up): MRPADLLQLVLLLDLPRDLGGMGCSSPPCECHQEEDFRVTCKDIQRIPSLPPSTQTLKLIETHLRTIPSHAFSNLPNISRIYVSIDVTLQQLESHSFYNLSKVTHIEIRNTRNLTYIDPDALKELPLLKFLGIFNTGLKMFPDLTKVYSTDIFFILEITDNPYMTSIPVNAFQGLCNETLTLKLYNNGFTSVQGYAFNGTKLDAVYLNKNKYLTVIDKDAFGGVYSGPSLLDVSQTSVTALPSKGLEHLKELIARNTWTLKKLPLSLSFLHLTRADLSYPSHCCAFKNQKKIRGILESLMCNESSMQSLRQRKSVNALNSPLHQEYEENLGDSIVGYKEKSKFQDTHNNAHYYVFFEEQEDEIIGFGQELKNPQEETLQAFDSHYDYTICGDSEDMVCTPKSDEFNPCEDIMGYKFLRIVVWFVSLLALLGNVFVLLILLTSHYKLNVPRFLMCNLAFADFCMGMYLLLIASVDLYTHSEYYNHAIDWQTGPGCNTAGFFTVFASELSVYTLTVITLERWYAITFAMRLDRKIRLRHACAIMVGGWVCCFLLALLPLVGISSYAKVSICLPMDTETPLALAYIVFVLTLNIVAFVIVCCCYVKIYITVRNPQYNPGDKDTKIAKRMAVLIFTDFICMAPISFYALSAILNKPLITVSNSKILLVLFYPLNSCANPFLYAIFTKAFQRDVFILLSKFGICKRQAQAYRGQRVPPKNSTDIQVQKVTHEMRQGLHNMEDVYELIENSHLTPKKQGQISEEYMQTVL
Estrogen receptor beta (Homo sapiens), sequence (Q92731 whole entry, looked up): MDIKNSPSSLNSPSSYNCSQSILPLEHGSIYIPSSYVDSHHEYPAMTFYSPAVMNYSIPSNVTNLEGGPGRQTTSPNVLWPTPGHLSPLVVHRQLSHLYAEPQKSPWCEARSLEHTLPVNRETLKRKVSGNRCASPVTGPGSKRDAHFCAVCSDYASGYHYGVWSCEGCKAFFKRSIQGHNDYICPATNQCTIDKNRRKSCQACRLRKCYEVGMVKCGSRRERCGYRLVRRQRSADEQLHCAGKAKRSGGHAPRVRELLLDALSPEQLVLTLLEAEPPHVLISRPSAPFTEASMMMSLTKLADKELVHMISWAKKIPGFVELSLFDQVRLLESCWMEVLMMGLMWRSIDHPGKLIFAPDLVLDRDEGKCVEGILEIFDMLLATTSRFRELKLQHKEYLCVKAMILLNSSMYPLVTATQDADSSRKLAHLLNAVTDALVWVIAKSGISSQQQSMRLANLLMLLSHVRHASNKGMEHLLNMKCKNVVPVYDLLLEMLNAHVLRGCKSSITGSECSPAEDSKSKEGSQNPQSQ
Androgen receptor (Homo sapiens), sequence (P10275 whole entry, looked up): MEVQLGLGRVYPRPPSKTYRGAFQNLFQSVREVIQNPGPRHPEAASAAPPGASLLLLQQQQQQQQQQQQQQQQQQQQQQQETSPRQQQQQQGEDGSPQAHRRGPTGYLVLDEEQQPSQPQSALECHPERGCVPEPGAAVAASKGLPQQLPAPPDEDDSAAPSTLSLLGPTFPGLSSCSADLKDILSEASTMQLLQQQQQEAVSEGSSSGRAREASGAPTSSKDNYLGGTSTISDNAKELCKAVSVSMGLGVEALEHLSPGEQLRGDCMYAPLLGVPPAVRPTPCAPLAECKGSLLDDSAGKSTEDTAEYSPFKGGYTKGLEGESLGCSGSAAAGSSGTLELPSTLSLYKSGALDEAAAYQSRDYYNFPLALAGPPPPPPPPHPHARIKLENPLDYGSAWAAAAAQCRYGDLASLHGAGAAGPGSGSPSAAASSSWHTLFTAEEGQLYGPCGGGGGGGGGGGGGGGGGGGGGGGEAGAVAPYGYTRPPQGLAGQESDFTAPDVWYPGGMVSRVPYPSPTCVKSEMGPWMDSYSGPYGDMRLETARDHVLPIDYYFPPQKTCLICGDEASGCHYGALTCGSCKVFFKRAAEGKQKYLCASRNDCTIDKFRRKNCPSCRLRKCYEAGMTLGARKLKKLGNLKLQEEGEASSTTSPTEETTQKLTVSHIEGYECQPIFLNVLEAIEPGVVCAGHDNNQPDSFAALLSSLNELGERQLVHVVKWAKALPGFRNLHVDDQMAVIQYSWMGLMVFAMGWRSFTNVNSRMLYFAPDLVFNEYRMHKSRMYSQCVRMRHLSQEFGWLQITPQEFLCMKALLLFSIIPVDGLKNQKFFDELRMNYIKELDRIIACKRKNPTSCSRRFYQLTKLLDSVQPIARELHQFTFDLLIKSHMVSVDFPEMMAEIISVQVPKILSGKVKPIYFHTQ

Row | SMILES | outcome [1] | outcome [2] | outcome [3] | outcome [4] | Potency [5] | Potency [6] | outcome [7] | outcome [8] | outcome [9] | outcome [10] | outcome [11] | outcome [12] | outcome [13] | outcome [14] | Potency [15] | outcome [16] | Potency [17] | Potency [18] | outcome [19] | Potency [20]
1 | Cc1c(N)cccc1Cl | inactive | inactive | inactive | inactive | inactive | inactive | inactive | inactive | inactive | inactive | inactive | inactive | inactive | – | – | – | – | – | – | –
2 | CC(=O)Nc1ccc(OC(=O)c2ccccc2OC(C)=O)cc1 | inactive | inactive | inactive | inactive | – | – | inactive | inactive | inactive | inactive | – | inactive | inactive | inactive | inactive | inactive | inactive | inactive | – | –
3 | C=C(C)C1CC=C(C)C(=O)C1 (centres undefined) | inactive | inactive | inactive | inactive | inactive | inactive | inactive | inactive | inactive | inactive | inactive | – | inactive | inactive | – | – | inactive | – | – | –
4 | CCC(C(=O)OCCN1CCOC(c2ccccc2)C1C)c1ccccc1 (centres undefined) | inactive | inactive | inactive | inactive | – | – | inactive | inactive | inactive | inactive | – | – | inactive | inactive | inactive | inactive | inactive | 23.7 µM (active) | – | –
5 | CC(=O)C(C)O (centres undefined) | inactive | inactive | inactive | inactive | inactive | inactive | inactive | inactive | inactive | inactive | inactive | inactive | inactive | inactive | – | inactive | inactive | – | – | –
6 | CCCCCCC1(C)CCC(=O)O1 (centres undefined) | inactive | inactive | inactive | inactive | – | – | inactive | inactive | inactive | inactive | inactive | inactive | inactive | inactive | inactive | inactive | inactive | inactive | – | –
7 | NC(=O)[C@@H]1CSSCCC(=O)N[C@@H](CCCCN=C(N)N)C(=O)NCC(=O)N[C@@H](CC(=O)O)C(=O)N[C@@H](Cc2c[nH]c3ccccc23)C(=O)N2CCC[C@H]2C(=O)N1 ([Mpa][hArg]GDWPC-NH2; disulfide 1-7) | inactive | inactive | inactive | inactive | – | – | inactive | inactive | – | inactive | inactive | inactive | inactive | inactive | – | inactive | inactive | inactive | – | –
8 | Cn1nnc2c(C(N)=O)ncn2c1=O | inactive | inactive | inactive | inactive | inactive | inactive | inactive | inactive | – | – | inactive | inactive | inactive | inactive | inactive | inactive | inactive | inactive | – | –
9 | CCOC(=O)CC1(C)OCC(C)O1 (centres undefined) | inactive | inactive | inactive | inactive | inactive | inactive | inactive | inactive | inactive | inactive | inactive | – | inactive | inactive | inactive | inactive | inactive | inactive | – | –
10 | O=C(O)CONC(=O)c1ccccc1 | inactive | inactive | inactive | inactive | – | – | inactive | inactive | – | inactive | inactive | inactive | inactive | inactive | – | – | inactive | inactive | – | –
11 | COc1cc2c(cc1OC)C(=O)C(CC1CCN(Cc3ccccc3)CC1)C2 (centres undefined) | inactive | inactive | inactive | inactive | inactive | – | inactive | inactive | inactive | inactive | inactive | inactive | inactive | – | inactive | – | inactive | inactive | inactive | –
12 | O=C(O)[C@H](O)c1ccccc1 | inactive | inactive | inactive | inactive | – | – | inactive | inactive | – | inactive | – | inactive | inactive | inactive | inactive | inactive | inactive | inactive | – | –
13 | COC(=O)/C=C\C(=O)O | inactive | – | inactive | inactive | inactive | – | inactive | inactive | inactive | inactive | inactive | inactive | inactive | – | inactive | – | inactive | inactive | – | inactive
14 | Cn1c(=O)c2[nH]c(Br)nc2n(C)c1=O | inactive | – | inactive | inactive | inactive | inactive | inactive | inactive | inactive | inactive | inactive | inactive | inactive | – | – | inactive | inactive | inactive | – | inactive
15 | CC(CO)(CO)CO | inactive | – | inactive | inactive | inactive | – | inactive | inactive | – | inactive | inactive | – | inactive | inactive | inactive | inactive | inactive | inactive | – | inactive
16 | Cc1ccc(N)cc1S(=O)(=O)O | – | inactive | inactive | inactive | inactive | inactive | inactive | inactive | inactive | inactive | inactive | – | inactive | inactive | inactive | inactive | inactive | inactive | – | inactive
17 | c1ccc2c(CC3=NCCN3)cccc2c1 | inactive | – | inactive | inactive | – | – | inactive | inactive | inactive | – | inactive | inactive | inactive | – | – | inactive | inactive | inactive | – | inactive
